Here are results for seven compounds from PubChem BioAssay AID588442 (The Scripps Research Institute Molecular Screening Center, 2011).

Results with a measured potency or affinity are listed apart. Some structures have more than one record in an assay (separate samples or runs), and their calls can disagree. Activity calls are given as the source filed them.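 Rule for the calls: active = EC50 of 10 µM or lower; inactive = EC50 above 10 µM or not measured.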

The assay can be described thus: optical interference in Abeta FP readout, dose response, artefact control for IDE activator project, biochemical, fluorescence polarization (AID 588442). Particulars: FP artifact counterscreen, fluorescein-Abeta, no enzyme activity. (In general: Fluorescence polarisation rises when a labelled molecule tumbles more slowly, as on binding a larger partner.)
A word on the EC50: it is the concentration that produces a half-maximal response. Regarding `C#CCOCCOCCOCCNc1nc(N2CCN(C(=O)CCCCCCCCCCNC(=O)[C@H](CO)n3cc(CCCSC)nn3)CC2)nc(N2CCN(C(=O)CCCCCCCCCCNC(=O)[C@H](CCCCN)n3cc(CCO)nn3)CC2)n1`, the EC50 was > 55.9 µM (inactive). In the case of `C#CCOCCOCCOCCNc1nc(N2CCN(C(=O)CCCCCCCCCCNC(=O)[C@@H](CCSC)n3cc(CCO)nn3)CC2)nc(N2CCN(C(=O)CCCCCCCCCCNC(=O)[C@H](CO)n3cc(CCCCCN)nn3)CC2)n1`, the EC50 is > 56 µM (inactive). In the case of `C#CCOCCOCCOCCNc1nc(N2CCN(C(=O)CCCCCCCCCCNC(=O)Cn3cc(C[C@@H](C)O)nn3)CC2)nc(N2CCN(C(=O)CCCCCCCCCCNC(=O)[C@H](CCCN=C(N)N)n3cc(C[C@@H](C)CC)nn3)CC2)n1`, the EC50 was > 55.9 µM (inactive). For `C[n+]1c2cc(N)ccc2cc2ccc(N)cc21` the value was 0.576 µM (active); for `C#CCOCCOCCOCCNc1nc(N2CCN(C(=O)CCCCCCCCCCNC(=O)[C@H](CCCCN)n3cc(CCO)nn3)CC2)nc(N2CCN(C(=O)CCCCCCCCCCNC(=O)[C@H](CCCN=C(N)N)n3cc(C[C@@H](C)CC)nn3)CC2)n1`, > 55.9 µM (inactive). With `C#CCOCCOCCOCCNc1nc(N2CCN(C(=O)CCCCCCCCCCNC(=O)Cn3cc(CCCCCN)nn3)CC2)nc(N2CCN(C(=O)CCCCCCCCCCNC(=O)[C@H](CO)n3cc(CCCSC)nn3)CC2)n1`, the EC50 was > 54.7 µM (inactive). For `C#CCOCCOCCOCCNc1nc(N2CCN(C(=O)CCCCCCCCCCNC(=O)[C@H]([C@@H](C)CC)n3cc(CCCCN=C(N)N)nn3)CC2)nc(N2CCN(C(=O)CCCCCCCCCCNC(=O)[C@@H]([C@H](C)O)n3cc(C)nn3)CC2)n1` the value was > 54.7 µM (inactive).
